# Compounds without any hit were thinned out: in the full panel of roughly 79,000, 15% have a hit. Unmarked numbers belong to inactive results. Active and inactive are the calls of the source. Rule as the data show it: active = growth inhibition above about 70%; inactive = the rest.
# How the values were obtained:
# [1] = NCI Yeast Anticancer Drug Screen. Data for the rad50 strain (AID 155);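 also: 0% = growth of vehicle-only cultures of the same strain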; conditions: S. cerevisiae rad50 strain growth inhibition; at 50.0 µM; hits give high values
# Procedure, shortened: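 Yeast carrying a defined DNA repair defect were exposed to test compounds, and growth was compared with vehicle-treated controls to give percent inhibition.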
# [2] = NCI Yeast Anticancer Drug Screen. Data for the mec2-1 strain (AID 157); conditions: S. cerevisiae mec2-1 strain, at 50.0 µM, hits give high values
# Procedure, shortened: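 Vehicle-treated cultures served as reference for growth inhibition of compound-exposed mec2-1 yeast.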
# [3] = NCI Yeast Anticancer Drug Screen. Data for the sgs1 mgt1 strain (AID 161);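 also: 0% = growth of cultures given vehicle only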; conditions: S. cerevisiae sgs1 mgt1 strain, at 50.0 µM, hits give high values
# Procedure, shortened: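 Genetically altered yeast, compound exposure, growth inhibition relative to vehicle.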
# [4] = NCI Yeast Anticancer Drug Screen. Data for the cln2 rad14 strain (AID 165);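 also: 0% = growth equal to vehicle treated cultures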; conditions: S. cerevisiae cln2 rad14 strain, at 50.0 µM, hits give high values
# Procedure, shortened: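 Each compound was tested on cln2 rad14 yeast. Inhibition of growth was calculated against vehicle-exposed controls.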
# [5] = NCI Yeast Anticancer Drug Screen. Data for the bub3 strain (AID 167); conditions: S. cerevisiae bub3 mutant strain, at 50.0 µM, hits give high values
# Procedure, shortened: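 Compounds were applied to a genetically altered yeast strain carrying a cell-cycle control defect. Growth inhibition was scored against vehicle-treated controls.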
# [6] = NCI Yeast Anticancer Drug Screen. Data for the mlh1 rad18 strain (AID 175); conditions: S. cerevisiae mlh1 rad18 strain growth inhibition; at 50.0 µM; hits give high values
# Procedure, shortened: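 Vehicle-treated cultures served as the reference for growth inhibition in a yeast strain carrying DNA damage repair alterations exposed to each compound.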
SMILES,growth inhibition [1],growth inhibition [2],growth inhibition [3],growth inhibition [4],growth inhibition [5],growth inhibition [6]
O=[N+]([O-])c1cccc(N=Nc2ccccc2)c1,-4.25%,-10.3%,-22.3%,18.7%,-21.6%,-0.95%
O=C(NNC(=O)c1ccccc1Br)c1ccccc1Br,-18.9%,-48.8%,-9.6%,0.45%,-25.1%,-18.1%
CCC(=O)OCC(OC(=O)CC)c1ccccc1 (stereo unspecified),3.75%,-22.6%,-16.1%,2.05%,3.75%,8.2%
CON(C)S(=O)c1ccc([N+](=O)[O-])cc1 (stereo unspecified),29.8%,19.1%,5.45%,-15.6%,-6.05%,22.1%
CCCOC(=O)Nc1cccc2ccccc12,0.65%,-9.3%,12.5%,-62.4%,-21.8%,-17.2%
Ic1ccc(-n2cccc2)cc1,8.4%,5.55%,-1.7%,-3.25%,13.8%,-18.6%
CN(C)CCCNC(=O)c1cc(NC(=O)c2cc(NC(=O)c3cc(NC(=O)CCCn4ccc(CO)c4CO)cn3C)cn2C)cn1C,6.6%,-8.6%,-5.35%,31.6%,4.8%,8.35%
CCCCCCCCCCCCCCCCNc1nc(=O)n(C2CC(O)C(COP(=O)(O)OC3CC(n4cc(F)c(=O)[nH]c4=O)OC3CO)O2)cc1F (stereo unspecified),-2.05%,-6.05%,-25.9%,0.95%,-42.6%,-31.6%
CCCC(NC(C)=O)C(=O)O (stereo unspecified),8.6%,2.75%,2.8%,-21.1%,1.15%,8%
O=C(O)CN1C(=O)c2ccccc2C1=O,-8.75%,-15.7%,-5.5%,-25.7%,-27.6%,-20.3%
COc1ccc(-c2csc(N)n2)cc1OC,2.15%,-3.9%,4.4%,-66.7%,-10.4%,1.9%
CCC(=O)Nc1cccc2ccccc12,5.1%,-12.7%,-10.9%,-92.4%,-5.95%,-3.1%
Cc1cc2c(c3ccccc13)C(O)c1ccccc1-2 (stereo unspecified),-7.85%,5.95%,1.5%,-15.4%,3.85%,-9.25%
CC1(C)CC(=O)C(/C=N/C(=S)NC2CCCCC2)=C(O)C1,-13.2%,-20.1%,-31.5%,10.6%,-7.7%,-8%
Cc1ccccc1C(=O)c1ccccc1Cc1cccc2ccccc12,-2.4%,-10.3%,-10.2%,1.1%,8.95%,-22.9%
O=C(NN1C(=O)C(Cl)C1c1ccccc1Cl)c1ccccc1O (stereo unspecified),-48.1%,-35.9%,-49.1%,-5.55%,-21%,-36%
N#CC(c1cc2c(cc1Br)OCO2)N1CCOCC1 (stereo unspecified),17.5%,19.4%,10.9%,8.25%,46%,-11.8%
Cc1c([N+](=O)[O-])cc(C(C)(C)C)c(OS(=O)(=O)N(C)C)c1[N+](=O)[O-],34%,10.4%,34.5%,13.1%,18.1%,26.6%
O=C1CSC(=NCCN=C2NC(=O)CS2)N1,10.5%,18.3%,9.25%,1.6%,15.1%,28.2%
CC(COc1ccc(Cl)cc1)OS(=O)(=O)CCCl (stereo unspecified),14.3%,13%,-16.1%,-16.1%,-1.1%,-4.65%
CC1(C)C2CC[C@]3(C)C(C(=O)C=C4[C@@H]5C[C@@](C)(C(=O)O)CC[C@]5(C)CCC43C)[C@@]2(C)CC[C@@H]1OC1OC(C(=O)O)C(O)C(O)C1OC1OC(C(=O)O)C(O)C(O)C1O (stereo partly specified) (tested in a mixture with another compound),5.65%,-2.45%,2.7%,-12.2%,-3.55%,-0.35%

SMILES,growth inhibition [1],growth inhibition [2],growth inhibition [3],growth inhibition [4],growth inhibition [5],growth inhibition [6]
CCOC(=O)Cc1nc2ncncc2[nH]c1=O,3.25%,12.2%,-1.8%,15.3%,2.35%,-7.85%
COc1ccc(C2(C)OCCCC2([NH-])C[NH-])cc1.[Cl][Pt+2][Cl] (stereo unspecified),10.9%,-3.15%,-2.95%,21.6%,-0.4%,9.45%
CC(=O)CC(C)=NCCN=C(C)CC(C)=O.[Cu],86.2% (active),64.2%,75.7% (active),84.4% (active),71.8% (active),82% (active)
O=S1C=Cc2ccccc21 (stereo unspecified),9.8%,20.6%,13.1%,5.8%,-0.7%,7.1%
COC(C)CCOC(=O)c1ccc(C(C)C)cc1 (stereo unspecified),6.45%,8%,10.2%,-21.7%,8.75%,1.65%
Cc1ccc(NC(=O)CCC(=O)C2CC(=O)CCC2=O)cc1C (stereo unspecified),-22.6%,-14.8%,-0.7%,5.75%,6.4%,-9.9%
COc1cc(C(=O)NC(=S)NC2CCCCCCCCCCC2)cc(OC)c1OC,8.1%,-15.3%,7.25%,1.65%,6.05%,4.6%
FC(F)(F)c1cccc(-c2nc3nc(Cl)c(Cl)nc3[nH]2)c1,15.1%,-2%,-5.7%,-15.7%,18.4%,26.3%
O=C1N2CCCSC2=NC1(c1ccccc1)c1ccccc1,-7.15%,0.7%,1.75%,11.2%,13.2%,-0.05%
O=C(O)C1C2C=CC(O2)C1C(=O)Nc1ccccc1 (stereo unspecified),13.7%,3.5%,7.5%,-1.9%,-19.4%,8.3%
CCc1c(-c2ccccc2)[nH]c(=S)c(C#N)c1C,-8.7%,-1.5%,26.6%,2.7%,-1.1%,-3.9%
Cc1cc(Br)ccc1Br,34.6%,19.3%,-1.75%,-36.4%,-4.3%,8.6%
COc1ccc(C2C3=C(COC3=O)OC(C)(C)Oc3cc4c(cc32)OCO4)cc1 (stereo unspecified),-3%,0.85%,13.7%,6.5%,36.1%,-19.9%
CCOC(=O)C[P+](c1ccc(OC)cc1)(c1ccc(OC)cc1)c1ccc(OC)cc1,90.8% (active),95.8% (active),92.5% (active),92.9% (active),92.3% (active),91.5% (active)
O=[N+]([O-])c1ccsc1Cl,-7.85%,-3.6%,-14.6%,-40.2%,-4.1%,-5.05%
SCc1ccc(CS)s1,4.65%,-1.75%,-1.65%,17.8%,23.2%,-4.3%
N#Cc1cc2c(cc1C#N)/C(=N\c1cccc(N)n1)N=C2Nc1cccc(N)n1,6.1%,19.1%,0.2%,1.25%,5.8%,22%
CN(C=C(c1ccccc1)c1ccccc1)c1ccccc1,-15.6%,-7.85%,2.2%,-21.6%,-12.8%,-32.6%
CCCCCCCCC(C)C,1.25%,3.35%,-0.3%,10.8%,1.65%,-2.65%
CC(C)(C)OC(=O)N(CCCN)CCCCN(CCCN)C(=O)OC(C)(C)C,8.45%,-9.5%,5.25%,12.8%,-5.55%,-62%

# From PubChem BioAssay (NCI)
